Structures are written as SMILES. The whole screen tested about 83,000 compounds, of which about 780 (0.94%) were called active.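 Rule for the calls: active = mean inhibition of at least 50% with a set share of replicates also reaching that level; inconclusive = no clear call, values can overlap the other calls; inactive = the rest.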 This excerpt belongs to a sample that is enriched for actives.

One may read the inhibition as the change of the read-out against control, counted positive when it falls.

The experiment is described as follows: inhibitors of CD40-induced NF-kB signaling, primary screen, BL2 cells, luciferase reporter, single point (AID 1053188).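 Note: 0% = neutral control wells and 100% = IKK inhibitor VII at 50 µM.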 Conditions: CD40L-induced, 4 h, stronger effect = higher value; at 10 µM unless noted.
In the case of `O=C([C@@H]1[C@@H](CO)[C@@H]2Cn3c(ccc(C4=CCCCC4)c3=O)[C@H]1N2Cc1nccs1)N1CCCCC1`, the inhibition was -4.97% [at 25 µM] (inactive).
To `C=C(C)C[C@H]1CCn2cc(nn2)COCCNC1=O` belongs 4.24% [at 25 µM] (inactive).
For the molecule `O=C(NNC(=O)C1CCN(c2ncccn2)CC1)c1ccccc1`, the inhibition was 16.9% (inactive).
For the molecule `Cc1noc(C)c1S(=O)(=O)Nc1ccc2c(c1)C(=O)N([C@@H](C)CO)C[C@H](C)[C@@H](CN(C)C(=O)Nc1cccc3ccccc13)OCCCC[C@H](C)O2`, the inhibition is 48% [at 25 µM] (active).
On to `Cc1onc(-c2ccccc2)c1-c1nnc(COC(=O)c2ccc(N(C)C)cc2)o1`, for which the inhibition is 27.4% (inactive).
With `CCOc1ccc(S(=O)(=O)NCCC(=O)N2CCCCCCC2)cc1`, the inhibition was 7.35% (inactive).
To `O=C(Oc1ccc(-c2nc(-c3ccccn3)no2)cc1)c1ccccc1` belongs 49.6% (active); to `COc1cc(OC)cc(C(=O)N[C@H](C(=O)NNC(=O)c2ccc(Br)cc2)C(C)C)c1`, -11.4% (inactive); to `CCCn1c(N)c(C(=O)CSc2nc3ccccc3c(=O)n2-c2ccc(OC)cc2)c(=O)[nH]c1=O`, -0.2% (inactive).
For the molecule `CC(OC(=O)CNC(=O)c1ccc(Cl)c([N+](=O)[O-])c1)C(=O)NCc1ccco1` (configuration not stated), the inhibition was 21.2% (inactive).
Regarding `Cc1cccn2c(CNCC(C)Oc3cccnc3)c(C(=O)N3CCOCC3)nc12` (configuration not stated), the inhibition was 9.25% (inactive).
For `CN1CCC(N(C)C(=O)c2ccc(Cl)c(S(=O)(=O)Nc3ccc(Cl)cc3)c2)CC1`, the inhibition was -2.41% (inactive).
`Cc1cc([N+](=O)[O-])nn1CC(=O)Nc1ccc(Cc2ccncc2)cc1`: the inhibition is -4.38% (inactive).
On to `COc1ccc(NC(=O)N2CCCC(c3nc(-c4ccc(F)cc4)no3)C2)cc1` (configuration not stated), for which the inhibition is -2.8% (inactive).
For the molecule `CCOC(=O)C1(C)NC(c2ccco2)C2C(=O)N(c3ccccc3)C(=O)C21` (configuration not stated), the inhibition is -6.84% (inactive).
To `CN(C)C(=O)c1ccc(-c2ccc(C3[C@@H]4CN(C(=O)Nc5ccccc5)C[C@H]3N4)cc2)cc1` (some centres not stated) belongs 8.08% [at 25 µM] (inactive).
To `N#C[C@@H]1[C@@H](c2ccc(C#Cc3cccc(F)c3)cc2)[C@H](CO)N1C(=O)C1CCOCC1` belongs -15.7% [at 25 µM] (inactive); to `CCN(Cc1ccccc1)S(=O)(=O)c1cc2c3c(c1)CCN3C(=O)CC2`, 12.8% (inactive); to `O=C(Nc1ccc(Cl)cc1)Nc1nnc(/C=C/c2ccccc2)s1`, -0.929% (inactive).
`N/C(=N\OC(=O)c1ccc([N+](=O)[O-])cc1)c1ccccn1`: the inhibition is 68.1% (active).
`O=C(Nc1ccc(N2CCCCC2)cc1)c1cc(S(=O)(=O)N2CCOCC2)ccc1F`: the inhibition is -16.8% (inactive).
`COc1cccc(CNCCc2c[nH]c3ccccc23)c1OCc1ccccc1F`: the inhibition was 70.6% (active).
Take `N#C[C@@H]1[C@H](c2ccc(C#CC3CCCCC3)cc2)[C@@H](CO)N1S(=O)(=O)c1ccccc1`: the inhibition is 51.3% (active).
`O=C(NC1=CC(=O)c2ccccc2C1=O)c1ccccc1`: the inhibition is 97.7% (active).
As to `CC(C)NC(=O)N(C)C[C@H]1OCc2ccccc2-c2c(n(C)c3ccccc23)C(=O)N([C@H](C)CO)C[C@@H]1C`, the inhibition was -3.58% (inactive).
Take `Cn1c(-c2ccco2)nc2cc3ccccc3cc21`: the inhibition was 50.6% (active).
For `CC(C)N(Cc1nnc(-c2ccc(Cl)cc2)o1)C(=O)C1=COCCO1`, the inhibition was 3.68% (inactive).
Turning to `CC(C)C[C@H](NC(=O)Nc1cccc(C(F)(F)F)c1)C(=O)O`, the inhibition is 17.4% (inactive).
As to `Cc1ccc(S(=O)(=O)Nc2ccc3c(c2)C(=O)N([C@@H](C)CO)C[C@@H](C)[C@H](CN(C)C(=O)Nc2cccc4ccccc24)OCCCC[C@H](C)O3)cc1`, the inhibition is 9.18% (inactive).
In the case of `C/C=C/c1ccc(C2[C@H]3CNC[C@@H]2N3CC2CCOCC2)cc1` (some centres not stated) it was 9.41% (inactive); in that of `COc1ccc(C(=O)Nc2cc(C)ccc2NC(=O)COc2ccccc2)cc1`, -29.7% (inactive).
In the case of `Cc1ccc(S(=O)(=O)N(C)CC(=O)NCCc2c[nH]c3ccccc23)cc1`, the inhibition is 12.5% (inactive).
For `CS(=O)(=O)N1[C@H](C#N)[C@H](c2ccc(C#CC3CCCC3)cc2)[C@H]1CO`, the inhibition was -13.6% [at 25 µM] (inactive).
As for `O=C(CCC(=O)c1cccs1)NC1CCCCCC1`, the inhibition is -60% (inactive).
To `c1c2c(cc3sc(N4CCCCC4)nc13)OCCO2` belongs 99.7% (active).
Turning to `Cc1nnc(CN(C)Cc2cn[nH]c2-c2ccc(-c3ccccc3)cc2)o1`, the inhibition was -39% (inactive).
Consider `C[C@@H]1CC=CC[C@H](c2ccc(F)cc2)NC(=O)[C@@H](Cc2ccccc2)N(C)C(=O)c2ccccc2O1` (mixture of isomers), for which the inhibition is 53.9% [at 25 µM] (active).
As to `C[C@@H]1C(=O)N[C@H](c2ccc3c(c2)OCO3)CC=CC[C@H](C)Oc2ccccc2C(=O)N1C` (mixture of isomers), the inhibition is 3.83% [at 25 µM] (inactive).
In the case of `CC1CCCN(C(=O)c2cc(-c3ccco3)nc3ccccc23)C1` (configuration not stated) it was -1.36% (inactive); in that of `Cc1nnc2sc(-c3ccco3)nn12`, 4.37% (inactive).
Take `C[C@@H]1CC=CC[C@@H](c2ccccc2)NC(=O)[C@H](C)N(C)C(=O)c2ccccc2O1` (mixture of isomers): the inhibition is 8.95% [at 25 µM] (inactive).
On to `N#C[C@H]1[C@@H](c2ccc(C#CC3CCCC3)cc2)[C@H](CO)N1C(=O)Nc1ccc(F)cc1`, for which the inhibition was 12% (inactive).
In the case of `C[C@H]1CN([C@@H](C)CO)C(=O)CCCn2cc(nn2)CO[C@H]1CN(C)C(=O)Nc1cccc(C(F)(F)F)c1` it was 3.26% [at 25 µM] (inactive); in that of `Cc1ccc(S(=O)(=O)c2ccc(Oc3ccccc3)cc2)cc1`, 1.57% (inactive); in that of `Cn1c(N)cc(-c2ccc(F)cc2)c(C#N)c1=O`, 4.59% (inactive).
Take `O=C(COC(=O)c1ccc(Oc2ccccc2)cc1)Nc1nnc(-c2ccccc2)o1`: the inhibition is -10.4% (inactive).
Consider `COC(=O)C1=C(N)Oc2c(oc(CO)cc2=O)C1c1c(F)cccc1Cl` (configuration not stated), for which the inhibition was 1.5% (inactive).
With `OCCN1CCN(CCO)C1=S`, the inhibition was 4.32% (inactive).
In the case of `O=C(Nc1ccc2c(c1)OCCO2)C1CCCC1` it was 97.3% (active); in that of `N#C[C@@H]1[C@H](c2ccc(C#Cc3cccc(F)c3)cc2)[C@@H](CO)N1C(=O)C1CCCC1`, 60.3% (active).
Consider `Cc1cnc(NC(=O)c2ccccn2)s1`, for which the inhibition was 48.8% (active).
As for `CCCN1[C@H](CO)[C@H](c2ccc(C#CC3CCCCC3)cc2)[C@@H]1CNC(=O)C1CC1`, the inhibition was -8.21% [at 25 µM] (inactive).

The record behind these values is PubChem BioAssay AID1053188 (Broad Institute, 2014).
